The test system of assay [1] is CRL-7250. Kind of assay: Cytotoxic Profiling of Annotated Libraries Using Quantitative High-Throughput Screening (AID 1296008). Also: potency is read from the fitted curve at half-maximal effect. As to max response: % is scaled to controls: 0 for no effect and ±100 for the full control effect. Particulars: Five cell lines viability, CellTiter-Glo ATP luminescence, 48-72 h; max response: hits give low values. A digest of the protocol: (§1)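 Compounds were pin-transferred onto cells and incubated 48 or 72 hr at 37 degree Celsius, 95% humidity. CellTiter-Glo was added, plates sat 10 min at room temperature, then ATP-coupled luminescence was imaged as the viability read-out.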
For orientation: ATP-based viability assays read luminescence as a measure of living cells.

For assay [2], the system named is HaCat. The description is as above. The conditions noted are these: Five cell lines viability, CellTiter-Glo ATP luminescence, 48-72 h; max response: hits give low values. In outline:
as §1

In a further assay the test system is KB-3-1. The assay is described as above. Particulars: Five cell lines viability, CellTiter-Glo ATP luminescence, 48-72 h; max response: hits give low values. A digest of the protocol:
as §1

Another assay deals with MCC-13. Kind of assay: qHTS assay to identify novel small-molecules to repurpose for Merkel cell carcinoma treatment (AID 1296009). Also: potency is read from the fitted curve at half-maximal effect. Particulars: MCC and control cell lines, CellTiter-Glo viability, 72 h; series mostly up to 46 µM. In outline: (§2)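 Cells exposed to NPC (8-point) and MIPE (11-point) compound dilutions for 72 hr at 37 degree celsius; viability read by CellTiter-Glo luminescence, normalized to no-cell and DMSO in-plate controls.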
Background: qHTS replaces the single test concentration by a dilution series.

The test system of another assay is MCC-26. The description is as above. The conditions noted are these: MCC and control cell lines, CellTiter-Glo viability, 72 h; series mostly up to 46 µM. A digest of the protocol:
as §2

The subject of a further assay is MKL-1. Described as above. Particulars: MCC and control cell lines, CellTiter-Glo viability, 72 h; series mostly up to 46 µM. A digest of the protocol: as §2
For the next assay, the system named is MKL-2. The assay is described as above. The conditions noted are these: MCC and control cell lines, CellTiter-Glo viability, 72 h; series mostly up to 46 µM. In outline:
as §2

Another assay deals with UISO. The assay is described as above. The conditions noted are these: MCC and control cell lines, CellTiter-Glo viability, 72 h; series mostly up to 46 µM. A digest of the protocol:
as §2

The next assay has as its system WaGa. The description is as above. Particulars: MCC and control cell lines, CellTiter-Glo viability, 72 h; series mostly up to 46 µM. A digest of the protocol:
as §2

A further assay has as its system SC27B. The experiment in a line: qHTS profiling for inhibitors of Plasmodium falciparum proliferation (AID 504749).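 Also: 0% = DMSO vehicle and full inhibition = artemisinin control.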 The conditions noted are these: P. falciparum in erythrocytes, SYBR Green DNA, 72 h; series mostly up to 28.7 µM. A digest of the protocol:
(§3)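 P. falciparum-infected erythrocytes (0.3% parasitemia, 2.5% hematocrit final) were exposed to compounds for 72 h at 37 C in 5% CO2, then lysed with SYBR Green buffer overnight at room temperature; parasite DNA fluorescence was normalized to artemisinin and DMSO controls.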

In a further assay the test system is TAB109. The description is as above. The conditions noted are these: P. falciparum in erythrocytes, SYBR Green DNA, 72 h; series mostly up to 28.7 µM. In outline:
as §3

Another assay deals with TAB113. The description is as above. The conditions noted are these: P. falciparum in erythrocytes, SYBR Green DNA, 72 h; series mostly up to 28.7 µM. In outline:
as §3

The subject of the next assay is TAB165. The assay is described as above. Particulars: P. falciparum in erythrocytes, SYBR Green DNA, 72 h; series mostly up to 28.7 µM. In outline: as §3
The subject of a further assay is W2. The assay is described as above. The conditions noted are these: P. falciparum in erythrocytes, SYBR Green DNA, 72 h; series mostly up to 28.7 µM. A digest of the protocol: as §3
Assay [3] deals with NIH3T3. The experiment in a line: Cytotoxic Profiling of Annotated Libraries Using Quantitative High-Throughput Screening (AID 1296008). Also: potency is read from the fitted curve at half-maximal effect. As to max response: % is scaled to controls: 0 for no effect and ±100 for the full control effect. Particulars: Five cell lines viability, CellTiter-Glo ATP luminescence, 48-72 h; max response: hits give low values. In outline: as §1
A further assay has as its system HEK293T. Kind of assay: qHTS assay to identify novel small-molecules to repurpose for Merkel cell carcinoma treatment (AID 1296009). Also: potency is read from the fitted curve at half-maximal effect. Particulars: MCC and control cell lines, CellTiter-Glo viability, 72 h; at 44.8 µM (top of the series). In outline:
as §2

The subject of assay [4] is NIH3T3. Described as above. The conditions noted are these: MCC and control cell lines, CellTiter-Glo viability, 72 h; at 44.8 µM (top of the series) unless noted. A digest of the protocol: as §2
Assay [5] deals with CRL-7250. Described as above. Particulars: MCC and control cell lines, CellTiter-Glo viability, 72 h; at 44.8 µM (top of the series) unless noted. A digest of the protocol:
as §2

Assay [6] has as its system HACAT. The assay is described as above. Particulars: MCC and control cell lines, CellTiter-Glo viability, 72 h; at 44.8 µM (top of the series) unless noted. A digest of the protocol: as §2
The test system of a further assay is HEK293. The experiment in a line: Cytotoxic Profiling of Annotated Libraries Using Quantitative High-Throughput Screening (AID 1296008). Also: potency is read from the fitted curve at half-maximal effect. As to max response: % is scaled to controls: 0 for no effect and ±100 for the full control effect. The conditions noted are these: Five cell lines viability, CellTiter-Glo ATP luminescence, 48-72 h; max response: hits give low values. In outline:
as §1

Results filed as inconclusive are left out. Unmarked numbers belong to inactive results. The source made the active and inactive calls. Calls follow the shape of the dose curve; as a rule, active = well fitted inhibition curve with a large enough effect; inconclusive = small, poorly fitted or top-dose-only effect; inactive = flat fitted curve, though single readings scatter.
Also: nearly all actives have a fitted effect of over 60% in size.

As to `CN1[C@@H]2CC[C@H]1CC(OC(=O)c1cc(Cl)cc(Cl)c1)C2` (some centres not stated), the figures for the max response in the assay on CRL-7250 [1], in the assay on HaCat [2] and in the assay on KB-3-1 were -20.4%, 3.49% and -13.9%, respectively. Besides, the Potency entry with MCC-13, in the assay on MCC-26, in the assay on MKL-1, in the assay with MKL-2, in the assay on UISO and with WaGa was “inactive” throughout.

Take `C[N+]1(CCC(C(N)=O)(c2ccccc2)c2ccccc2)CCCCC1`: the Potency entry in the assay on SC27B, in the assay on TAB109, in the assay with TAB113, in the assay on TAB165, in the assay on W2 and with MCC-13 was “inactive” throughout. Further, the Potency result with MCC-26, with MKL-1, in the assay with MKL-2, with UISO and in the assay with WaGa was “inactive” throughout. For the same compound, the figures for the max response with HaCat [2] and in the assay on KB-3-1 were -10.3% and 6.68%, respectively. For the same compound, the call with NIH3T3 [3], in the assay with HEK293T and in the assay on NIH3T3 [4] was inactive.

With `C[C@]12CC[C@H]3[C@@H](CCC4=CC(=O)CC[C@@]43C)[C@@H]1CC[C@@H]2C(=O)O`, the call with CRL-7250 [1], in the assay on HaCat [2], in the assay on CRL-7250 [5] and in the assay with HACAT [6] was inactive. Moreover, the max response in the assay on NIH3T3 [3] is 3.4%. Moreover, the Potency result in the assay with MCC-13, in the assay on MCC-26, in the assay with MKL-1, with MKL-2, with UISO and in the assay with WaGa was “inactive” in each case.

For `COc1cc(C[C@@H](C)N)c(OC)cc1C`, the values for the max response with CRL-7250 [1], in the assay with KB-3-1 and in the assay on NIH3T3 [3] were -47.5%, -10.2% and -23.9%, respectively. Moreover, the Potency entry with MCC-13, in the assay with MCC-26, in the assay on MKL-1, in the assay with MKL-2, in the assay on UISO and in the assay with WaGa was “inactive” in each case.

For the compound `C=CC[C@]1(O)CC[C@H]2[C@@H]3CCC4=CC(=O)CCC4=C3C=C[C@@]21C`, in the assay with HEK293, the Potency is 11.9 µM (active). Besides, the max response with HaCat [2] is 1.64%; in the assay on KB-3-1, -5.35%. The Potency result in the assay with MCC-13, in the assay on MCC-26, in the assay with MKL-1 and in the assay with UISO was “inactive” in each case.

Regarding `CCC(=O)O[C@H]1CC[C@H]2[C@@H]3CCC4=CC(=O)CC[C@]4(C)[C@H]3CC[C@]12C`, the Potency result in the assay with SC27B, with TAB109, in the assay with TAB113, with TAB165, in the assay on W2 and with MCC-13 was “inactive” in each case. Further, the Potency entry with MCC-26, with MKL-1, in the assay with MKL-2 and with UISO was “inactive” each time. The compound was classed as inactive with HaCat [2] and in the assay with HACAT [6]. In addition, the values for the max response with KB-3-1 and in the assay with NIH3T3 [3] were -26.4% and 0.89%, respectively.

For the compound `CCOC(=O)C(c1c(O)c2ccccc2oc1=O)c1c(O)c2ccccc2oc1=O`, the max response in the assay on CRL-7250 [1] is -6.62%. The call in the assay on HaCat [2], with NIH3T3 [3], in the assay with HACAT [6], in the assay with HEK293T and in the assay with NIH3T3 [4] was inactive. The Potency result in the assay with MCC-13, in the assay on MCC-26, in the assay with MKL-1, in the assay on MKL-2, with UISO and in the assay on WaGa was “inactive” each time.

With `Cc1nnc2n1-c1sc(CCc3ccc(CC(C)C)cc3)cc1C(c1ccccc1Cl)=NC2C` (configuration not stated), the Potency is 7.5 µM (active) in the assay on HEK293, 11.9 µM (active) in the assay on MKL-2 and 16.8 µM (active) in the assay on UISO. Further, in the assay with MCC-26, the Potency result is “inactive”.

The values above are taken from PubChem BioAssay (NCATS).
